In paper PMC7862700, “An all-to-all approach to the identification of sequence-specific readers for epigenetic DNA modifications on cytosine”:

Legend:
Assay in all cases: DAPPL (digital affinity profiling via proximity ligation, sequencing); 10 mM Tris-HCl pH 7.5, 50 mM NaCl, 1 mM DTT, 4% glycerol, room temperature, 30 min; GST-TFs on glutathione beads, 16-mer random dsDNA library, 0.1% formaldehyde crosslink after washing; high values mean tight binding
Conditions in all cases: protein: recombinant; tags: N-terminal GST; dsDNA, one strand shown
ERF = molecular target: T1, ERF (Homo sapiens, UniProt P50548 1-548)
T1 sequence: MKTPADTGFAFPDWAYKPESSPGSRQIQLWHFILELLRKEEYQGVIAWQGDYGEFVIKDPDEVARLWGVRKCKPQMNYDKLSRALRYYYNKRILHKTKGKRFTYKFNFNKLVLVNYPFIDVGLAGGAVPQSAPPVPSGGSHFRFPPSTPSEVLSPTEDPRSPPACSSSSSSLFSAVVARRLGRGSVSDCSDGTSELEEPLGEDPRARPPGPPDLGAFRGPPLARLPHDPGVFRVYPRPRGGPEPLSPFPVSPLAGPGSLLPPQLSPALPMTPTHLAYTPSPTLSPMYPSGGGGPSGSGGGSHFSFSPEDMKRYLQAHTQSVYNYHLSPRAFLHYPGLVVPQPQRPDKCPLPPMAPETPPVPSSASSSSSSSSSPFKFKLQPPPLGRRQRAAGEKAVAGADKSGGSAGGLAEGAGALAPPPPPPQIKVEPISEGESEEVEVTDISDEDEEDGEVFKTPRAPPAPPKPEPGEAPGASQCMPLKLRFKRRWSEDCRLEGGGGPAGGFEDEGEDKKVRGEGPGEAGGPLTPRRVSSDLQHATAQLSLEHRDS
How it was run: (§1)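 Binding signal is given per hexamer as its read frequency for a factor divided by its frequency in the tag-only sample. GST-fused human transcription factors were expressed in yeast, captured on glutathione beads, barcoded with DNA and pooled with that sample, then incubated with 200 nmole of a 16-mer random double-stranded DNA library in Tris/NaCl/DTT/glycerol buffer for 30 min at room temperature. The pools were then washed, crosslinked, proximity-ligated, amplified by PCR and sequenced on an Illumina NextSeq500.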

ETV3L = molecular target: T2, ETV3L (Homo sapiens, UniProt Q6ZN32 1-361)
T2 sequence: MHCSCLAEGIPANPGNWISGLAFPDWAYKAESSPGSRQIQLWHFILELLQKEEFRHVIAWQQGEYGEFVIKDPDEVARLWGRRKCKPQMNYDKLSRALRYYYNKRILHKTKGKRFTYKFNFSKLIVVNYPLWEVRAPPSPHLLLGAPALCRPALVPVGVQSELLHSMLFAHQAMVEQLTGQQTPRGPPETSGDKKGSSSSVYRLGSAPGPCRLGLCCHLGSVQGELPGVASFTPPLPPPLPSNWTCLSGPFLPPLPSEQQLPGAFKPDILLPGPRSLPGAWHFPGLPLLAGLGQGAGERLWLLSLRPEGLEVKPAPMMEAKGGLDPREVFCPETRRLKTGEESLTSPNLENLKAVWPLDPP
How it was run: as §1

ETS2 = molecular target: T3, ETS2 (Homo sapiens, UniProt P15036 1-469)
T3 sequence: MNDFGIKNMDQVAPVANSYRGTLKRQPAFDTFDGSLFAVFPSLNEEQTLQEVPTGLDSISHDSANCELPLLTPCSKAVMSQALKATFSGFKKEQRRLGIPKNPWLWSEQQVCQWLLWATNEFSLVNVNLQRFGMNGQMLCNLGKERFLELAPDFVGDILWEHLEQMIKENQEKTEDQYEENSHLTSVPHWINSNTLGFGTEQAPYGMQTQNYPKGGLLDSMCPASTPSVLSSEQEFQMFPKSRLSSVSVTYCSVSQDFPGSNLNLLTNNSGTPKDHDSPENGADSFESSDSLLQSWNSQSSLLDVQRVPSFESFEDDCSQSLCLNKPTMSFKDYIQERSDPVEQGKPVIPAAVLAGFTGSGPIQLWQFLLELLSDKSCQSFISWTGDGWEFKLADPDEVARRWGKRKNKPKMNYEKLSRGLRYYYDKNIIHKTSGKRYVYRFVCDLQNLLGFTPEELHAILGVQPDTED
How it was run: as §1

SPDEF = molecular target: T4, SPDEF (Homo sapiens, UniProt O95238 1-335)
T4 sequence: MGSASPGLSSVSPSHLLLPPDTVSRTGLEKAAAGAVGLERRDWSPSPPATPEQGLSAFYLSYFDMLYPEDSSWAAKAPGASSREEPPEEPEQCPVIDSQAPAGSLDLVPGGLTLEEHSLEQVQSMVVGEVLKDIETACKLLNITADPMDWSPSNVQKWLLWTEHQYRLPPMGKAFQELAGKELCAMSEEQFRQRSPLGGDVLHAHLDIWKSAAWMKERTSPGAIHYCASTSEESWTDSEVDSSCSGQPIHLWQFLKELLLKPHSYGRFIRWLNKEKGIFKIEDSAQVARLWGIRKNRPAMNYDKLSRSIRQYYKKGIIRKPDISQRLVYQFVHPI
How it was run: as §1

ETV7 = molecular target: T5, ETV7 (Homo sapiens, UniProt Q9Y603 1-341)
T5 sequence: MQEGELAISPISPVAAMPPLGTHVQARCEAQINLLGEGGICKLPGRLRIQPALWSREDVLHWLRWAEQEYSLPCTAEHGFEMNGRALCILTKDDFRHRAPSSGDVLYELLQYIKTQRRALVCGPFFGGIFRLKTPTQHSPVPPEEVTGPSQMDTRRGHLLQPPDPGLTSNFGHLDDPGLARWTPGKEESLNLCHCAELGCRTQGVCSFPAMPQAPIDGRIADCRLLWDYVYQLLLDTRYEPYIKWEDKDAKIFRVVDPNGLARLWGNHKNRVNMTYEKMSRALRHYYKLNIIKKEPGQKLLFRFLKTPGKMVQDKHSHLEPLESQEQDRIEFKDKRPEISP
How it was run: as §1

ELF5 = molecular target: T6, ELF5 (Homo sapiens, UniProt Q9UKW6-2 1-255)
T6 sequence: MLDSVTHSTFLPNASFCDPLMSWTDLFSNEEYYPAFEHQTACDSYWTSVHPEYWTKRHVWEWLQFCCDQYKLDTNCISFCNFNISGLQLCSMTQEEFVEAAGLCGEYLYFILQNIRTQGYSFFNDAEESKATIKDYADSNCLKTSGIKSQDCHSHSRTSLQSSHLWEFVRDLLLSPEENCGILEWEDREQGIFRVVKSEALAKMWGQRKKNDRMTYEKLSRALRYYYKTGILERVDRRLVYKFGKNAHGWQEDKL
How it was run: as §1

ETV3 = molecular target: T7, ETV3 (Homo sapiens, UniProt P41162-2 1-143)
T7 sequence: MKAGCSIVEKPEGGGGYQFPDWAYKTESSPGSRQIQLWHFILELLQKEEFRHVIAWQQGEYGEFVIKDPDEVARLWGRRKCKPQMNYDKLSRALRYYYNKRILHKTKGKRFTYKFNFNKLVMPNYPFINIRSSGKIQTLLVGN
How it was run: as §1

ETV6 = ETV6 (Homo sapiens, UniProt P41212 1-452)
How it was run: as §1

Sequence of ETV6 (P41212 whole entry): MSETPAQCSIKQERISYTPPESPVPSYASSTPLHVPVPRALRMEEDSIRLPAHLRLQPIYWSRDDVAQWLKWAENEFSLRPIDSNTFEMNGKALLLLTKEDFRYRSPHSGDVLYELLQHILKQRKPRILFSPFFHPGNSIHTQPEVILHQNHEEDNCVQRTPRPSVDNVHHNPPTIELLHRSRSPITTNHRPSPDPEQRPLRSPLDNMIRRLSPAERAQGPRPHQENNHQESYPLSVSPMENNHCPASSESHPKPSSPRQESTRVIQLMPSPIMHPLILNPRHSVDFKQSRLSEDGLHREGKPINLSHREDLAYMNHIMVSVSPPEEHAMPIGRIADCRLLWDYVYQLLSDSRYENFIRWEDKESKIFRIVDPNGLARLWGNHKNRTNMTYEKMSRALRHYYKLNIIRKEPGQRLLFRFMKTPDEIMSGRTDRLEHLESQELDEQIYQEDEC

Row | Sequence | binding signal (ERF) | binding signal (ETV3L) | binding signal (ETS2) | binding signal (SPDEF) | binding signal (ETV7) | binding signal (ELF5) | binding signal (ETV3) | binding signal (ETV6)
1 | CTTTTC | 1.33 fold enrichment (6-mer frequency, TF over GST control) | 1.48 fold enrichment (6-mer frequency, TF over GST control) | 1.33 fold enrichment (6-mer frequency, TF over GST control) | 1.49 fold enrichment (6-mer frequency, TF over GST control) | 1.49 fold enrichment (6-mer frequency, TF over GST control) | 1.58 fold enrichment (6-mer frequency, TF over GST control) | 1.69 fold enrichment (6-mer frequency, TF over GST control) | 1.57 fold enrichment (6-mer frequency, TF over GST control)
2 | TATTCT | 1.22 fold enrichment (6-mer frequency, TF over GST control) | 1.35 fold enrichment (6-mer frequency, TF over GST control) | 1.36 fold enrichment (6-mer frequency, TF over GST control) | 1.34 fold enrichment (6-mer frequency, TF over GST control) | 1.42 fold enrichment (6-mer frequency, TF over GST control) | 1.32 fold enrichment (6-mer frequency, TF over GST control) | 1.31 fold enrichment (6-mer frequency, TF over GST control) | 1.4 fold enrichment (6-mer frequency, TF over GST control)
3 | ATACCT | 1.12 fold enrichment (6-mer frequency, TF over GST control) | 1.09 fold enrichment (6-mer frequency, TF over GST control) | 1.16 fold enrichment (6-mer frequency, TF over GST control) | 1.04 fold enrichment (6-mer frequency, TF over GST control) | 1.18 fold enrichment (6-mer frequency, TF over GST control) | 1.04 fold enrichment (6-mer frequency, TF over GST control) | 1.11 fold enrichment (6-mer frequency, TF over GST control) | 1.07 fold enrichment (6-mer frequency, TF over GST control)
4 | ACCCTA | 1.3 fold enrichment (6-mer frequency, TF over GST control) | 1.26 fold enrichment (6-mer frequency, TF over GST control) | 1.24 fold enrichment (6-mer frequency, TF over GST control) | 1.19 fold enrichment (6-mer frequency, TF over GST control) | 1.27 fold enrichment (6-mer frequency, TF over GST control) | 1.19 fold enrichment (6-mer frequency, TF over GST control) | 1.25 fold enrichment (6-mer frequency, TF over GST control) | 1.17 fold enrichment (6-mer frequency, TF over GST control)
5 | GAATTT | 1.27 fold enrichment (6-mer frequency, TF over GST control) | 1.21 fold enrichment (6-mer frequency, TF over GST control) | 1.28 fold enrichment (6-mer frequency, TF over GST control) | 1.23 fold enrichment (6-mer frequency, TF over GST control) | 1.29 fold enrichment (6-mer frequency, TF over GST control) | 1.3 fold enrichment (6-mer frequency, TF over GST control) | 1.29 fold enrichment (6-mer frequency, TF over GST control) | 1.2 fold enrichment (6-mer frequency, TF over GST control)
6 | TCTCAC | 1.44 fold enrichment (6-mer frequency, TF over GST control) | 1.33 fold enrichment (6-mer frequency, TF over GST control) | 1.35 fold enrichment (6-mer frequency, TF over GST control) | 1.23 fold enrichment (6-mer frequency, TF over GST control) | 1.24 fold enrichment (6-mer frequency, TF over GST control) | 1.37 fold enrichment (6-mer frequency, TF over GST control) | 1.34 fold enrichment (6-mer frequency, TF over GST control) | 1.32 fold enrichment (6-mer frequency, TF over GST control)
7 | TTTTTC | 1.16 fold enrichment (6-mer frequency, TF over GST control) | 1.34 fold enrichment (6-mer frequency, TF over GST control) | 1.17 fold enrichment (6-mer frequency, TF over GST control) | 1.21 fold enrichment (6-mer frequency, TF over GST control) | 1.23 fold enrichment (6-mer frequency, TF over GST control) | 1.37 fold enrichment (6-mer frequency, TF over GST control) | 1.25 fold enrichment (6-mer frequency, TF over GST control) | 1.15 fold enrichment (6-mer frequency, TF over GST control)
8 | CTGGCT | 1.43 fold enrichment (6-mer frequency, TF over GST control) | 1.3 fold enrichment (6-mer frequency, TF over GST control) | 1.19 fold enrichment (6-mer frequency, TF over GST control) | 1.23 fold enrichment (6-mer frequency, TF over GST control) | 1.38 fold enrichment (6-mer frequency, TF over GST control) | 1.19 fold enrichment (6-mer frequency, TF over GST control) | 1.18 fold enrichment (6-mer frequency, TF over GST control) | 1.18 fold enrichment (6-mer frequency, TF over GST control)
9 | CCTTAG | 1.22 fold enrichment (6-mer frequency, TF over GST control) | 1.26 fold enrichment (6-mer frequency, TF over GST control) | 1.27 fold enrichment (6-mer frequency, TF over GST control) | 1.24 fold enrichment (6-mer frequency, TF over GST control) | 1.21 fold enrichment (6-mer frequency, TF over GST control) | 1.29 fold enrichment (6-mer frequency, TF over GST control) | 1.27 fold enrichment (6-mer frequency, TF over GST control) | 1.23 fold enrichment (6-mer frequency, TF over GST control)
